Source: PubChem
Hits are enriched below; roughly 6.7% of the tested compounds scored in any of these assays.
Pf Dd2 inh: inhibitors of Plasmodium falciparum Dd2 growth; P. falciparum Dd2 growth, SYBR Green, 72 h; hits give low values; activity change, % at 10 µM; actives 2.3% (n = 94,000); in the data active = activity change below about -80%
C diff HTS: C. difficile growth inhibition; Clostridium difficile clinical isolate growth, OD600, 24 h; hits give low values; growth activity, negative = inhibition, % at 16 µg/mL (by protocol); actives 0.25% (n = 86,000); AID 1259249;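 active = mean growth activity at or below -80% and every replicate also at or below -80%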
Tcruzi prolif: blocks T. cruzi growth in NIH3T3 culture. T. cruzi beta-gal in NIH3T3, GalScreen luminescence, 90 h. inhibition, % at 8.34 µM. actives 5.9% (n = 77,000);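 active = mean inhibition above about 93%, with at least 55% of replicates each passing it, limit read from the data, passing the limit was not always enough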
Of the large screens only hits and unclear results are named; the others gave an inactive call.

COc1ccc2c3c([nH]c2c1)[C@H](CO)N(C(=O)Cc1ccccc1)CC31CCN(C(=O)Nc2ccccc2F)CC1	Pf Dd2 inh -91 (no result: Tcruzi prolif)
O=C(c1ccccc1F)N1CC(=O)N2[C@H](C1)[C@@H](c1ccc(-c3ccc(F)cc3)cc1)[C@@H]2CO	Pf Dd2 inh -89 (no result: Tcruzi prolif)
CCCNC(=O)c1cc2c(c(-c3cccc(-c4cccc(OC)c4)c3)n1)[C@@H](CCO)N([S@](=O)C(C)(C)C)C2	none (no result: C diff HTS)
CNC[C@H]1OCCCC[C@H](C)Oc2ccc(NC(=O)Nc3c(C)noc3C)cc2C(=O)N([C@@H](C)CO)C[C@H]1C	none
C[C@@H]1CCCCO[C@@H](CN(C)Cc2ccccc2)[C@@H](C)CN([C@H](C)CO)C(=O)c2cc(NC(=O)CCCCCC(=O)Nc3ccccc3N)ccc2O1	Pf Dd2 inh -84.5 (no result: Tcruzi prolif)
CCCNC(=O)C[C@@H]1CC[C@H]2[C@@H](COc3ccc(NC(=O)NC(C)C)cc3C(=O)N2C)O1	none
C[C@@H]1CCCCO[C@@H](CN(C)S(=O)(=O)c2cccs2)[C@H](C)CN([C@@H](C)CO)C(=O)c2cc(N(C)C)ccc2O1	none (no result: Pf Dd2 inh)
Cc1ccc(-c2ccc([C@H]3[C@@H](CO)N4CCCCN(C(=O)Nc5cccc(F)c5)C[C@@H]34)cc2)cc1	none
COc1ccc2c3c([nH]c2c1)[C@@H](CO)N(CC1CC1)CC31CCN(C(=O)NC2CCCC2)CC1	none (no result: Tcruzi prolif)
CN(C)C(=O)c1cccc(-c2ccc([C@@H]3[C@@H](CO)N4CCCCN(S(C)(=O)=O)C[C@H]34)cc2)c1	none
O=C(Nc1ccccc1)N1CCCCN2[C@H](CO)[C@H](c3ccc(-c4ccccc4F)cc3)[C@H]2C1	none
O=C(NCC[C@@H]1CC[C@H](NS(=O)(=O)c2ccc(Cl)cc2)[C@H](CO)O1)Nc1ccc(F)cc1	none (no result: Tcruzi prolif)
O=C(C1CCCC1)N1CC2(C1)[C@H](c1ccccc1)[C@@H](CO)N2CC1CCCC1	none (no result: Tcruzi prolif)
CO[C@H]1CN(C)C(=O)c2cc(NC(C)=O)ccc2OC[C@@H](C)N(C(=O)C2CC2)C[C@H]1C	none
COc1ccccc1CNC(=O)C[C@H]1C[C@H]2c3cc(NC(=O)Cc4ccncc4)ccc3O[C@H]2[C@H](CO)O1	Pf Dd2 inh -87
O=S(=O)(Cc1ccccc1)N1CCCCN2[C@H](CO)[C@H](c3ccc(C#Cc4ccccc4)cc3)[C@H]2C1	none
COc1ccc(C#Cc2ccc([C@H]3[C@H](CO)N4CCCCN(Cc5ccccc5F)C[C@@H]34)cc2)cc1	C diff HTS -97.1
COc1ccc(S(=O)(=O)N[C@@H]2C=C[C@H](CC(=O)N3CCN(c4ccccc4)CC3)O[C@H]2CO)cc1	none
CN1c2ccc(-c3ccccc3)cc2[C@H]2[C@H](CCN2C(=O)c2ccc(F)cc2)[C@H]1CO	none
O=C(C[C@H]1C[C@H]2c3cc(NC(=O)c4ccc5c(c4)OCO5)ccc3O[C@H]2[C@@H](CO)O1)NCc1ccc(Cl)cc1	none
O=C(Nc1cccc(F)c1)N1CCCCN2[C@@H](CO)[C@@H](c3ccc(-c4ccccc4F)cc3)[C@@H]2C1	C diff HTS -98
CCC(=O)Nc1ccc2c(c1)OC[C@H](C)N(Cc1ccccn1)C[C@H](C)[C@H](OC)CN(C)C2=O	Pf Dd2 inh -84 (no result: C diff HTS)
C/C=C/c1ccc([C@H]2[C@H](CO)N(c3nc(CC)cs3)[C@H]2CNC(C)C)cc1	Pf Dd2 inh -81
C[C@H](NC(=O)[C@@H]1[C@@H](CO)[C@@H]2Cn3c(ccc(-c4cccnc4)c3=O)[C@@H]2N1C)c1ccccc1	none
C[C@H]1CN([C@@H](C)CO)C(=O)c2cccc(NS(=O)(=O)c3ccc(F)cc3)c2O[C@H]1CN(C)Cc1ccc(Cl)c(Cl)c1	Pf Dd2 inh -81.6
O=C(C[C@@H]1CC[C@H]2[C@@H](COC[C@@H](O)CN2C(=O)c2ccccc2F)O1)N1CCN(c2ccccc2)CC1	none
Cc1noc(C)c1S(=O)(=O)Nc1ccc2c(c1)C(=O)N([C@@H](C)CO)C[C@@H](C)[C@@H](CN(C)Cc1ccc3c(c1)OCO3)O2	none
CN(C)C(=O)[C@@H]1[C@@H](CO)[C@@H]2Cn3c(ccc(C4=CCCC4)c3=O)[C@@H]2N1Cc1ccccn1	none
C[C@@H]1CN([C@H](C)CO)C(=O)c2cc(C#CCc3ccccc3)cnc2O[C@H]1CN(C)CC1CCCC1	Pf Dd2 inh -94.2
O=C(Nc1ccc(F)cc1)N1CCCCN2[C@@H](CO)[C@@H](c3ccc(-c4cccc(F)c4)cc3)[C@@H]2C1	C diff HTS -99
COc1ccc(-c2ccccc2[C@@H]2[C@@H](C#N)N(C(=O)NC3CCCCC3)[C@H]2CO)cc1	none (no result: Tcruzi prolif)
N#C[C@H]1[C@@H](c2ccc(C#Cc3ccc(F)cc3)cc2)[C@H](CO)N1C(=O)Nc1ccc(F)cc1	none
O=C1CN(Cc2ccc(F)cc2)C[C@@H]2[C@@H](c3ccc(Br)cc3)[C@@H](CO)N12	none (no result: Tcruzi prolif)
O=C(C[C@H]1CC[C@@H](NC(=O)C2CC2)[C@@H](CO)O1)NC1CCC1	none (no result: C diff HTS)
C[C@@H]1CN([C@@H](C)CO)C(=O)c2cccc(NC(=O)c3ccc(-c4nccs4)cc3)c2O[C@@H]1CN(C)Cc1ccc(C(=O)Nc2ccccc2N)cc1	Pf Dd2 inh -94.6
CCCC#Cc1ccc([C@H]2[C@@H](CO)N(C(=O)C3CCCCC3)[C@H]2C#N)cc1	Pf Dd2 inh -86
C[C@@H]1CCCCO[C@H](CN(C)C(=O)Nc2ccc3c(c2)OCO3)[C@H](C)CN([C@H](C)CO)C(=O)c2cc(NC(=O)Cc3ccccc3)ccc2O1	Pf Dd2 inh -82
COc1ccc(CN(C)C[C@@H]2OCCCC[C@@H](C)Oc3ccc(NC(=O)Nc4ccc(C(F)(F)F)cc4)cc3C(=O)N([C@@H](C)CO)C[C@@H]2C)cc1	none
C[C@@H]1CN([C@@H](C)CO)C(=O)c2cc(NC(=O)NC3CCCCC3)ccc2O[C@@H](C)CCCCO[C@@H]1CN(C)Cc1ccccc1	none
Cc1ccccc1-c1ccc([C@H]2[C@H](CO)N3C(=O)CN(C(=O)Cc4ccccn4)C[C@@H]23)cc1	none (no result: Tcruzi prolif)
C[C@@H]1CN([C@H](C)CO)C(=O)c2cccc(NS(=O)(=O)c3cccs3)c2O[C@@H]1CN(C)S(=O)(=O)c1ccccc1	none (no result: C diff HTS)
C[C@@H]1CCCCO[C@@H](CN(C)C(=O)Nc2ccc(C(F)(F)F)cc2)[C@H](C)CN([C@@H](C)CO)C(=O)c2cc(NC(=O)Nc3ccc4c(c3)OCO4)ccc2O1	Tcruzi prolif 112
C[C@@H]1CN([C@@H](C)CO)C(=O)c2cccc(N(C)C)c2O[C@H]1CN(C)Cc1ccc(C(=O)Nc2ccccc2N)cc1	none
Cc1ccc(-c2ccc3c(c2)O[C@@H](CN(C)C(=O)C2CC2)[C@@H](C)CN([C@H](C)CO)S3(=O)=O)cc1	none (no result: C diff HTS)
CCC(=O)Nc1ccc2c(c1)OC[C@H](C)N(Cc1ccccc1OC)C[C@H](C)[C@@H](OC)CN(C)C2=O	none (no result: Tcruzi prolif)
C[C@@H]1CN([C@@H](C)CO)C(=O)c2c(c3ccccc3n2C)-c2ccccc2CO[C@H]1CN(C)S(=O)(=O)c1ccc(C(F)(F)F)cc1	Pf Dd2 inh -89 (no result: Tcruzi prolif)
COc1ccccc1C#Cc1ccc2c(c1)[C@H]1[C@H](CCN1C(=O)c1ccc(F)cc1)[C@H](CO)N2	C diff HTS -96.8
CCC(=O)N1CCC2(CC1)CN(Cc1ccccc1Cl)[C@H](CO)c1c2c2ccc(OC)cc2n1C	none (no result: Tcruzi prolif)
